Laboratory results published in PubChem BioAssay (EPA / NIEHS).
Several values for one entry are separate records, joined by “and”; a condition that tells them apart may be missing. Equal entries are not always repeated. Where a structure was tested more than once in an assay, its records may differ in their call. Activity calls are given as the source filed them. Rule for the calls: active = hit-call score of the fitted dose curve at least 0.9, where 1 is the maximum; inactive = score below 0.9.

Experiments:
[1] = read-out: TIMP metallopeptidase inhibitor 2 (TIMP2), TIMP2 (gene 7077); assay: BSK_KF3CT_TIMP2: BioMAP Diversity Plus: KF3CT Assay for TIMP metallopeptidase inhibitor 2 (TIMP2) Biomarker Activity (AID 2283071); details: primary human keratinocytes with fibroblasts; actives raise or lower the signal
How it was run: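 Human primary keratinocyte/foreskin fibroblast co-culture dosed with chemical and sampled at 24 h. TIMP-2 levels quantified by ELISA; bidirectional fitting against DMSO negative control as baseline.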

[2] = read-out: C-C motif chemokine 2 (Homo sapiens) (UniProt P13500); assay: BSK_KF3CT_MCP1: BioMAP Diversity Plus: KF3CT Assay for Monocyte Chemoattractant Protein 1 (MCP1/CCL2) Biomarker Activity (AID 2283073); details: primary human keratinocytes with fibroblasts; actives raise or lower the signal
How it was run: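 Human keratinocyte–foreskin fibroblast co-culture; MCP-1 measured by ELISA 24 h after dosing. Bidirectional fit vs DMSO; cytotoxicity tracked by SRB total protein in parallel cultures.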

[3] = read-out: Matrix Metallopeptidase 9 (MMP9), MMP9 (gene 4318); assay: BSK_KF3CT_MMP9: BioMAP Diversity Plus: KF3CT Assay for Matrix Metallopeptidase 9 (MMP9) Biomarker Activity (AID 2283074); details: primary human keratinocytes with fibroblasts; actives raise or lower the signal;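 for AC50: MMP9 protein level quantified by ELISA in the co-culture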
How it was run: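 Human keratinocyte and foreskin fibroblast co-culture exposed to chemicals for 24 h; MMP9 biomarker measured by ELISA, bidirectional fitting relative to DMSO; cytotoxicity tracked by SRB total protein staining in parallel cultures.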

[4] = read-out: urokinase plasminogen activator (uPA), PLAU (gene 5328); assay: BSK_KF3CT_uPA: BioMAP Diversity Plus: KF3CT Assay for urokinase plasminogen activator (uPA) Biomarker Activity (AID 2283075); details: primary human keratinocytes with fibroblasts; actives raise or lower the signal
How it was run: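 Primary human keratinocyte/foreskin fibroblast co-culture exposed to chemical; uPA measured by ELISA at 24 h. Bidirectional fit versus DMSO, with parallel SRB total-protein staining for cytotoxicity.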

CD40, CD40 (gene 958) = assay: BSK_LPS_CD40: BioMAP Diversity Plus: LPS Assay for CD40 Biomarker Activity (AID 2283076); details: primary human HUVEC with PBMC; actives raise or lower the signal
How it was run: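 HUVEC plus PBMC co-culture stimulated with LPS; CD40 quantified by ELISA 24 h after compound dosing. Fitting was bidirectional relative to DMSO. SRB staining of parallel cultures flagged overt cytotoxicity.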

[5] = read-out: E-selectin (Homo sapiens) (UniProt P16581); assay: BSK_LPS_Eselectin: BioMAP Diversity Plus: LPS Assay for Eselectin Biomarker Activity (AID 2283077); details: primary human HUVEC with PBMC; actives raise or lower the signal
How it was run: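 Human umbilical vein endothelial cells co-cultured with PBMC under LPS stimulation; cell-surface E-selectin measured by ELISA 24 h after dosing. Change in either direction versus DMSO, with SRB total-protein staining in parallel cultures for cytotoxicity.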

[6] = read-out: Interleukin-8 (IL8), CXCL8 (gene 3576); assay: BSK_LPS_IL8: BioMAP Diversity Plus: LPS Assay for Interleukin-8 (IL8) Biomarker Activity (AID 2283078); details: primary human HUVEC with PBMC; actives raise or lower the signal
How it was run: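 Human umbilical vein endothelial cells co-cultured with PBMC, LPS-stimulated, exposed to compound for 24 h. IL-8 quantified by ELISA; fitted in both directions against DMSO, with SRB total-protein staining of parallel cultures for cytotoxicity.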

[7] = BSK_LPS_SRB: Viability Assessment in the BioMAP Diversity Plus: LPS Assay (AID 2283079); details: primary human HUVEC with PBMC;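 note: total protein by sulforhodamine B absorbance as a cytotoxicity measure; measured one day after compound addition; fitted in both directions against DMSO so loss or gain of signal counts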
How it was run: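 Co-culture of human umbilical vein endothelial cells and PBMC, read 24 h after dosing. Total protein by 0.1% SRB staining after 10% TCA fixation, absorbance at 560 nm; bidirectional fit against DMSO.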

[8] = read-out: Interleukin-1 alpha (IL1a), IL1A (gene 3552); assay: BSK_KF3CT_IL1a: BioMAP Diversity Plus: KF3CT Assay for Interleukin-1 alpha (IL1a) Biomarker Activity (AID 2283070); details: primary human keratinocytes with fibroblasts; actives raise or lower the signal
How it was run: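 Primary human keratinocyte plus foreskin fibroblast co-culture, dosed and measured at 24 h in 96-well plates. IL-1a level quantified by ELISA; bidirectional fit relative to DMSO.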

[9] = read-out: Transforming growth factor beta 1 (TGFb1), TGFB1 (gene 7040); assay: BSK_KF3CT_TGFb1: BioMAP Diversity Plus: KF3CT Assay for Transforming growth factor beta 1 (TGFb1) Biomarker Activity (AID 2283072); details: primary human keratinocytes with fibroblasts; actives raise or lower the signal
How it was run: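 Human keratinocyte plus foreskin fibroblast primary co-culture, dosed with chemical for 24 h. TGF-b1 quantified by ELISA. Activity fitted bidirectionally against DMSO negative control as baseline.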

Measured: AC50

E-selectin (Homo sapiens), sequence (P16581 whole entry, looked up): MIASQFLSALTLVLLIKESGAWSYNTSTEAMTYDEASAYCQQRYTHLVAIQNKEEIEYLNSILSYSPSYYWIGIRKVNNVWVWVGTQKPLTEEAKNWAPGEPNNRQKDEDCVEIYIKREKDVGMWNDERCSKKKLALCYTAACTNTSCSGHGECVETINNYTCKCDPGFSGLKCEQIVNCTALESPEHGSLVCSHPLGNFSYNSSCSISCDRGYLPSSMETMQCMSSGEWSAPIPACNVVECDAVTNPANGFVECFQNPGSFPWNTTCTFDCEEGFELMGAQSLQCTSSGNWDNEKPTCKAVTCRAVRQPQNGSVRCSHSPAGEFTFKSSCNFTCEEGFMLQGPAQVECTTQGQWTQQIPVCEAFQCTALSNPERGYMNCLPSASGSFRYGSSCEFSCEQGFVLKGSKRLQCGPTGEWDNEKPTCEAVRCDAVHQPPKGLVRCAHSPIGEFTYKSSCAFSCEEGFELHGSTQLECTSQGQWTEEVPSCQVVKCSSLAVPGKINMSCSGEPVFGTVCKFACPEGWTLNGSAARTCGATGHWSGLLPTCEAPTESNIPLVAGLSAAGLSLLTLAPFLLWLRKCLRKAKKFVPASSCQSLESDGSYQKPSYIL

CC1(c2ccc(Oc3ccccc3)cc2)OC(=O)N(Nc2ccccc2)C1=O (stereo not drawn)
inactive: [1] | [2] | [3] | [4]
active: CD40, CD40 (gene 958) 24.1 µM | [5] 20 µM | [6] 20 µM | [7] 31 µM

Oc1cc(Cl)ccc1Oc1ccc(Cl)cc1Cl
active: [8] 29.8 µM [middle of 4 runs] | [1] 30 µM and 29.7 µM and 20 µM | [9] 18.5 µM [middle of 4 runs] | [3] 15.2 µM [middle of 4 runs] | [4] 31 µM [middle of 4 runs] | CD40, CD40 (gene 958) 12.3 µM and 9.21 µM and 12.1 µM | [5] 15.6 µM [middle of 4 runs] | [6] 27.6 µM [middle of 4 runs] | [7] 17.1 µM and 19.7 µM and 18.7 µM

O=S1OCC2C(CO1)C1(Cl)C(Cl)=C(Cl)C2(Cl)C1(Cl)Cl (stereo not drawn)
active: [1] 26.9 µM | [3] 15.9 µM | [4] 30.9 µM | CD40, CD40 (gene 958) 29.2 µM | [5] 30.9 µM | [6] 33.5 µM

[2H]C1([2H])[n+]2ccccc2-c2cccc[n+]2C1([2H])[2H]
inactive: [1] | CD40, CD40 (gene 958) | [5] | [6] | [7]
active: [3] 13.3 µM | [4] 28.9 µM

O=C(O)C(F)(F)C(F)(F)C(F)(F)C(F)(F)C(F)(F)C(F)(F)C(F)(F)F
active: CD40, CD40 (gene 958) 23.1 µM | [5] 16.1 µM | [6] 30 µM and 13.3 µM
inactive: [1] | [3] | [4] | CD40, CD40 (gene 958) | [5] | [6] | [7]

CNC(=O)Oc1cccc(N=CN(C)C)c1
inactive: [1] | [3] | [4] | [7]
active: CD40, CD40 (gene 958) 13.5 µM | [5] 20 µM | [6] 20 µM

OCCOc1ccccc1
inactive: [1] | [3] | [4] | CD40, CD40 (gene 958) | [5] | [6] | [7]

CCC(C)(NC(=O)c1cc(Cl)c(C)c(Cl)c1)C(=O)CCl (stereo not drawn)
active: [1] 16.6 µM | [3] 7.45 µM | [4] 35.5 µM | CD40, CD40 (gene 958) 3.52 µM | [5] 10.1 µM | [6] 12.2 µM | [7] 20 µM

COP(=S)(OC)Oc1ccc([N+](=O)[O-])cc1
active: [1] 34.6 µM | CD40, CD40 (gene 958) 20 µM | [7] 10.5 µM
inactive: [3] | [4] | [5] | [6]

Oc1ccc(Cl)cc1Cc1ccccc1
active: CD40, CD40 (gene 958) 21.1 µM [middle of 7 runs] | [5] 31.3 µM [middle of 6 runs] | [6] 35.3 µM [middle of 7 runs] | [7] 29.3 µM [middle of 7 runs]

Cc1[nH]c(=O)n(C(C)(C)C)c(=O)c1Cl
inactive: [1] | [3] | [4] | [5] | [6] | [7]

O=[N+]([O-])/N=C1\NCCN1Cc1ccc(Cl)nc1
inactive: [1] | [3] | [4] | CD40, CD40 (gene 958) | [5] | [6] | [7]

CCCN(CCC)c1c([N+](=O)[O-])cc(C(F)(F)F)cc1[N+](=O)[O-]
active: CD40, CD40 (gene 958) 20.4 µM | [5] 15.2 µM
inactive: [1] | [2] | [3] | [4] | [6] | [7]

CCC(C)(C)C(=O)OC1=C(c2ccc(Cl)cc2Cl)C(=O)OC12CCCCC2
active: [1] 28 µM | [3] 20 µM | [4] 30.9 µM | CD40, CD40 (gene 958) 10.5 µM | [5] 25.3 µM | [6] 32.6 µM | [7] 28.6 µM

O=C(NC(=O)c1c(F)cccc1F)Nc1ccc(OC(F)(F)C(F)OC(F)(F)F)c(Cl)c1 (stereo not drawn)
inactive: [1] | [3] | [4] | CD40, CD40 (gene 958) | [5] | [6] | [7]

COC(=O)c1ccccc1S(=O)(=O)NC(=O)Nc1nc(C)nc(OC)n1
inactive: [1] | [3] | [4] | CD40, CD40 (gene 958) | [5] | [6] | [7]

O=C(O)CCCOc1ccc(Cl)cc1Cl
inactive: [1] | [2] | [3] | [4] | CD40, CD40 (gene 958) | [5] | [6] | [7]

CCc1ccc(C(=O)NN(C(=O)c2cc(C)cc(C)c2)C(C)(C)C)cc1
inactive: [1] | [3] | [4] | CD40, CD40 (gene 958) | [5] | [6] | [7]

COP(=S)(OC)Oc1ccc(SC)c(C)c1
active: [7] 30.6 µM
inactive: [1] | [3] | [4] | CD40, CD40 (gene 958) | [5] | [6]

CC[C@H](C)[C@H]1O[C@]2(C=C[C@@H]1C)C[C@@H]1C[C@@H](C/C=C(\C)[C@@H](O[C@H]3C[C@H](OC)[C@@H](O[C@H]4C[C@H](OC)[C@@H](O)[C@H](C)O4)[C@H](C)O3)[C@@H](C)/C=C/C=C3\CO[C@@H]4[C@H](O)C(C)=C[C@@H](C(=O)O1)[C@]34O)O2 (tested in a mixture with another compound)
active: [1] 12.6 µM | [3] 5.77 µM | [4] 15.5 µM | CD40, CD40 (gene 958) 6.65 µM | [5] 9.62 µM | [6] 5.94 µM | [7] 6.41 µM

CNC(=O)/C=C(\C)OP(=O)(OC)OC
inactive: [1] | [3] | [4] | CD40, CD40 (gene 958) | [5] | [6] | [7]

O=C1c2ccccc2C(=O)N1SC(Cl)(Cl)Cl
active: [7] 0.303 µM
inactive: [1] | [3] | [4] | CD40, CD40 (gene 958) | [5] | [6]

CNC(=O)CSP(=S)(OC)OC
inactive: [1] | [2] | [3] | [4] | CD40, CD40 (gene 958) | [5] | [6] | [7]

COC(=O)c1ccccc1S(=O)(=O)NC(=O)N(C)c1nc(C)nc(OC)n1
inactive: [1] | [3] | [4] | CD40, CD40 (gene 958) | [5] | [6] | [7]

C#CCN1C(=O)COc2cc(F)c(N3C(=O)C4=C(CCCC4)C3=O)cc21
inactive: [1] | [3] | [4] | CD40, CD40 (gene 958) | [5] | [6] | [7]

CC1(C)C(C=C(Cl)Cl)C1C(=O)OC(C#N)c1ccc(F)c(Oc2ccccc2)c1 (stereo not drawn)
active: [6] 20 µM | [7] 6.63 µM
inactive: [1] | [2] | [3] | [4] | CD40, CD40 (gene 958) | [5]

CCS(=O)(=O)c1cccnc1S(=O)(=O)NC(=O)Nc1nc(OC)cc(OC)n1
inactive: [1] | [3] | [4] | CD40, CD40 (gene 958) | [7]
active: [5] 7.35 µM | [6] 5.47 µM

CCN(CC)C(=O)SCc1ccc(Cl)cc1
inactive: [1] | [3] | [4] | CD40, CD40 (gene 958) | [5] | [6] | [7]

CNC(=O)Oc1ccccc1OC(C)C
inactive: [1] | [3] | [4] | CD40, CD40 (gene 958) | [5] | [6] | [7]
